This is part of a sample that, as a whole, favours compounds with a hit. Of some 83,000 tested, about 20% had one in any assay.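 How to read the values: 0–100, growth inhibition (40 = 60% inhibited); 0, no net growth; -100 to 0, cell death (-40 = 40% of starting cells died; -100 = all dead).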 Calls of active or inactive are those of the source. The calls were made as follows: active = growth percent below 10; inactive = the rest.
Key:
Test in all cases: NCI-60 one-dose screen, 48 h (100 = growth as untreated, 0 = no growth, -100 = all killed)
Settings in all cases: 10 µM
[1] = test system: HCT-15 colon
[2] = test system: HT29 colon
[3] = test system: SNB-19 CNS
[4] = test system: PC-3 prostate
[5] = test system: SK-MEL-5 melanoma
[6] = test system: UACC-62 melanoma
[7] = test system: LOX IMVI melanoma
[8] = test system: SK-MEL-28 melanoma
[9] = test system: SK-MEL-2 melanoma
[10] = test system: SN12C renal
[11] = test system: UO-31 renal
[12] = test system: ACHN renal
[13] = test system: CAKI-1 renal
[14] = test system: A498 renal
[15] = test system: CCRF-CEM leukemia
[16] = test system: MOLT-4 leukemia
[17] = test system: U251 CNS
[18] = test system: TK-10 renal
[19] = test system: EKVX NSCLC

Measured: growth

CC(C)C[C@H](NC(=O)CCn1ccc2ccccc2c1=O)B(O)O
active: [14] 7.69% | [16] 5.52%
inactive: [1] 61.7% | [2] 25.7% | [3] 66.1% | [4] 56% | [5] 29.1% | [6] 33.3% | [7] 40.6% | [8] 36.9% | [9] 63.8% | [10] 63.7% | [11] 57.3% | [12] 28.6% | [13] 45.6% | [15] 12%

CCCn1c(=O)c2c(nc(-c3cccc(OCCCCl)c3)n2C)n(CCC)c1=O
inactive: [1] 69.1% | [2] 74.2% | [3] 32.9% | [17] 17% | [4] 62.3% | [5] 64.9% | [6] 78.9% | [7] 48.5% | [8] 81.7% | [9] 75.6% | [10] 37.3% | [11] 27.8% | [18] 36.5% | [13] 43.7% | [15] 86.3% | [16] 73.2%
active: [12] 3.03% | [14] -10.8%

CCOC(=O)c1c(C)n(-c2ccc(Cl)cc2)c2ccc(OC(=O)/C=C/c3ccccc3)cc12
inactive: [1] 60.8% | [2] 66.1% | [3] 89.7% | [17] 83.2% | [4] 67.7% | [5] 79.1% | [6] 68.1% | [7] 91.4% | [8] 81.9% | [9] 64.2% | [10] 86.6% | [11] 83.1% | [18] 96% | [12] 98.7% | [13] 103% | [14] 68.7% | [15] 75.1% | [16] 69.8%

O=C(OCC1OC(n2cc(C(F)(F)F)c(=O)[nH]c2=O)CC1OC(=O)c1ccc([N+](=O)[O-])cc1)c1ccc([N+](=O)[O-])cc1 (stereo unspecified)
inactive: [1] 87% | [2] 75.3% | [3] 94.5% | [17] 76.1% | [4] 71.7% | [5] 43.2% | [6] 30.7% | [7] 64.2% | [8] 86.9% | [9] 78% | [19] 107% | [10] 43.4% | [11] 50.3% | [18] 86.7% | [12] 16% | [13] 38.6% | [14] 60.6% | [16] 77.4%

N#Cc1ncc(-c2cc(F)ccc2F)c(NC2CCCCCC2)n1
inactive: [1] 82.8% | [2] 94.7% | [3] 64% | [4] 60.7% | [5] 84.9% | [6] 60.9% | [7] 80.6% | [8] 80.8% | [9] 74.9% | [10] 80.8% | [11] 81.5% | [18] 101% | [12] 88.8% | [13] 88.2% | [14] 58.2% | [15] 81.3% | [16] 79.4%
active: [17] 9.98%

CCNC1(NC#N)CCCCC1
inactive: [1] 98.8% | [2] 123% | [3] 110% | [17] 98.9% | [4] 95% | [5] 96.8% | [6] 105% | [7] 104% | [8] 103% | [9] 157% | [10] 100% | [11] 90.9% | [18] 141% | [12] 111% | [13] 96.3% | [14] 98.3% | [15] 102% | [16] 108%

O=C(Nc1ccc(CN2CCOCC2)cc1)c1ccc(-c2cc(Cl)ccc2Cl)o1
active: [2] 2.85% | [6] -56.1% | [7] 4.07%
inactive: [1] 17% | [3] 54.7% | [17] 32.4% | [4] 41.4% | [5] 37.1% | [8] 41.4% | [9] 55.5% | [10] 63.4% | [11] 25.4% | [18] 49.4% | [12] 41.8% | [13] 43.5% | [14] 87.1% | [15] 38.6% | [16] 42.9%

Nc1nc2c(ncn2C2OC3COP(=O)(O)OC4C(COP(=O)(O)OC2C3O)OC(n2cnc3c(N)ncnc32)C4O)c(=O)[nH]1 (stereo unspecified)
inactive: [1] 106% | [2] 97.4% | [3] 93.5% | [17] 110% | [4] 108% | [5] 106% | [6] 103% | [7] 90.2% | [9] 115% | [10] 106% | [11] 104% | [18] 112% | [12] 105% | [13] 100% | [15] 97.8% | [16] 92.8%
active: [14] 5.1%

Source: PubChem BioAssay (NCI)
